# Screening data as filed in PubChem.
# Most compounds without a hit are left out; they make up all but 1.2% or so of the library.
# GPR7 antagonist: antagonists of human GPR7 (neuropeptides B/W receptor 1); 290,000 compounds, 1.1% hits; P48145; AID 1861; inhibition, % at 4.4 µM; GPR7-expressing cells, fluorescence antagonist assay; in the data active = inhibition above about 16%, passing the limit was not always enough;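 also: cells stimulated with the agonist NPW; 0% = agonist with vehicle and 100% = vehicle without agonist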
# VLA-4 inh: inhibition in a human VLA-4 binding assay. VLA-4 expressing cells, ligand binding flow cytometry. AID 2557. P13612. inhibition, % (about 7 µM as worked out from the volumes in the protocol). 330,000 compounds, 0.2% hits; in the data active = inhibition above about 50%
# p-CIP stab down: lowers stability of the mouse p/CIP coactivator protein; 290,000 compounds, 0.01% hits; decrease of EGFP signal, % at 10 µM; F442A p/CIP-EGFP cells, EGFP fluorescence, 16 h;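 active = EGFP signal decrease of at least 30% at 10 µM or well 3 SD below plate mean, unless failing retest; inactive = the rest, including hits failing retest or dose response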
# JMJD2C inh: inhibitors of human GASC-1 (JMJD2C) demethylase. GST-JMJD2C(1-420) H3K9me3 demethylation, DELFIA europium. inhibition, % at 2.35 µM. 330,000 compounds, 0.069% hits;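 active = more than half of a compound's replicate wells show inhibition beyond 50%, single wells judged on their own value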;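 also: signal counts dimethyl H3K9 product captured on neutravidin plate; 0% = median of DMSO wells and 100% = 0.3 times that DMSO median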
# Target sequence (Q9H3R0 1-420 limits assumed): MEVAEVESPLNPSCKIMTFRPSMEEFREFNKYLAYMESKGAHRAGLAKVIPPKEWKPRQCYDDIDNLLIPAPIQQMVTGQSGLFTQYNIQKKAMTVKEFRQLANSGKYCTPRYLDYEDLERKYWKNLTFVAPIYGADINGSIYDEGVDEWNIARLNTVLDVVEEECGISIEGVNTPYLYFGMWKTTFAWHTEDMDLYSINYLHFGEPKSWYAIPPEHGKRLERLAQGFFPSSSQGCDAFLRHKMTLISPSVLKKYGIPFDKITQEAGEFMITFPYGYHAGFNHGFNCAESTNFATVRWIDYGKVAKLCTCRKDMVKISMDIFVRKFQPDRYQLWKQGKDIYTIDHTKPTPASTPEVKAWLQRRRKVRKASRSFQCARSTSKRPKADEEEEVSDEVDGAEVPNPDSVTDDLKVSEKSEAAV
# GPR7 antag conf: confirmation of human GPR7 antagonists | 2,400 compounds, 52% hits | GPR7-expressing cells, calcium fluorescence antagonist mode | inhibition, % at 4.4 µM | shares compounds with GPR7 antagonist; in the data active = inhibition above about 24%;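 also: stimulated with the GPR7 agonist NPW; 0% = agonist plus vehicle and 100% = vehicle alone without agonist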
# MCHR1 antag: antagonizes human MCHR1, a GPR7 antagonist counter-screen; AID 2148; shares compounds with GPR7 antagonist; MCHR1-expressing cells, fluorescence antagonist assay; inhibition, % at 4.4 µM; 2,400 compounds, 62% hits; in the data active = inhibition above about 22%;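 also: 0% = vehicle with agonist and 100% = vehicle without agonist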
# Numbers without * were called inactive; . = no result shown.
SMILES,GPR7 antagonist,VLA-4 inh,p-CIP stab down,JMJD2C inh,GPR7 antag conf,MCHR1 antag
O=C(NC1CCCC1)C(c1ccsc1)N(Cc1ccccc1)C(=O)Cc1cccs1 (stereo not drawn),26,17,-5,1,.,.
N#Cc1nc(COc2ccccc2)oc1N1CCC(Cc2ccccc2)CC1,9,-4,-3,-2,.,.
COCCN(C(=O)CC1C(=O)NCCN1Cc1ccc(-c2ccccc2)cc1)C(C)C (stereo not drawn),-19,5,-2,3,.,.
Cc1ccc(S(=O)(=O)/N=C(\N)Nc2nc(C)c3cc(C)c(C)cc3n2)cc1,30*,-4,-3,16,14,21
O=C(CN1CCN(S(=O)(=O)c2ccc(Br)cc2)CC1)Nc1ccc(F)cc1,30*,37,-2,13,39*,26*
NS(=O)(=O)c1ccc(NC(=O)CN2CCN(S(=O)(=O)c3ccc(F)cc3)CC2)cc1,-6,10,4,0,.,.
NC(=O)c1c(N)sc2c1CCCC2,23*,13,-14,3,1,17
COc1ccccc1CNC(=O)CCS(=O)(=O)c1ccc(Cl)cc1,.,0,.,-5,.,.
O=C(CSc1nnc(-c2ccc(Cl)cc2Cl)n1C1CCCCC1)N1CCCC1,-4,10,-5,-1,.,.
O=C(Nc1csc([N+](=O)[O-])c1)Nc1ccccc1Cl,41*,6,-15,0,51*,62*
Cc1cccc(N2CC(C(=O)OCC(=O)c3ccc(OC(=O)c4cccs4)cc3)CC2=O)c1C (stereo not drawn),30*,22,-17,3,18,58*
COc1cccc(NC(=O)CN(C)C(=O)c2cccc(S(=O)(=O)N3CCN(c4ccccc4)CC3)c2)c1,24*,-6,-29,-2,16,39*
Cc1ccc(N(C)C(=O)N2CCN(S(=O)(=O)c3ccc(C)c(C)c3)CC2)cc1,12,1,-9,1,.,.
C[C@@H]1C=C[C@](Cc2ccccc2)(C(=O)NCCc2c[nH]c3ccccc23)N1C(=O)c1ccccc1,42*,.,-24,8,47*,40*
COc1ccc(C(=O)O/N=C2\C(=O)N(C)c3ccccc32)cc1,.,15,.,-2,.,.
O=c1cc2c(nn1Cc1ccccc1)-c1ccccc1CC2,-1,-18,-6,-3,.,.
CC(C)Oc1ccc(OCCNC2CCCC2)cc1,-3,30,-2,.,.,.
CCc1ccc(OCc2nnc(NC(=O)c3cccs3)s2)cc1,25*,2,3,-6,-3,-2
COc1ccccc1NC(=S)NC(=O)c1ccc(Cn2cc(Br)cn2)cc1,6,-1,-14,2,.,.
CCN(Cc1ccccc1)C(c1ccccn1)c1nnnn1C(C)(C)CC (stereo not drawn),22*,0,-16,-2,25*,56*
Cc1cc(-c2ccc(S(=O)(=O)N3CCN(c4cccc(C)c4C)CC3)s2)on1,29*,0,-13,-11,15,40*
O=C(COC(=O)CNS(=O)(=O)c1ccc2ccccc2c1)Nc1ccccc1Sc1ccccc1,23*,11,6,1,32*,34*
Cc1ccccc1NC(=O)CSCc1nc(N)nc(Nc2ccccc2C)n1,21*,0,-16,1,-2,6
C=CCOc1cccc(C(=O)/C=C2/C(=O)Nc3ccccc32)c1,43*,4,-10,17,65*,81*
COc1ccc(Br)cc1C1NC(=O)NC(C)=C1C(=O)N(C)C (stereo not drawn),23*,23,-4,5,5,4
SMILES,GPR7 antagonist,VLA-4 inh,p-CIP stab down,JMJD2C inh,GPR7 antag conf,MCHR1 antag
CC(C)=NOCC(=O)Nn1c(COc2c(C)cccc2C)nc2ccccc2c1=O,26*,5,-14,-17,-16,-3
CCOC(=O)CSc1nc2c(sc(=S)n2-c2ccccc2OC)c(=O)n1Cc1ccco1,20,-12,1,8,.,.
COC(=O)C1N[C@@H]([C@@H](NC(=O)COc2ccccc2)C(=O)Nc2ccc(OC)cc2)SC1(C)C (stereo partly drawn),.,5,.,-3,.,.
Cc1cc(C)c(CSc2ncc(-c3ccc([N+](=O)[O-])cc3)[nH]2)c(C)c1,42*,-5,-10,2,68*,83*
Cc1cc([N+](=O)[O-])nn1CC(=O)Nc1c(C)n(C)n(-c2ccccc2)c1=O,31*,21,-2,-31,-2,1
Cc1ccc(CNC(=O)CCS(=O)(=O)c2ccc3c(c2)CC(C)N3C(=O)C2CC2)cc1 (stereo not drawn),11,-5,-12,9,.,.
O=C(CN(C1CCCCC1)C1CCCCC1)N1CCc2ccccc2C1,-3,5,6,-3,.,.
CC(=O)Nc1ccc(Sc2ncccc2C(=O)Nc2ccc(OC(F)(F)F)cc2)cn1,97*,0,10,5,98*,103*
CN(C)S(=O)(=O)c1cccc(NC(=S)NC(=O)C2CCCCC2)c1,32*,6,-2,7,1,35*
Cc1cc(C(=O)N2CCC(Cc3ccccc3)CC2)c(C)o1,28*,-4,3,5,27*,33*
Cc1nc2cc(C(=O)O)ccc2n1-c1ccc(F)cc1F,-13,8,11,3,.,.
O=C(Nc1ccc(N2CCN(C(=O)c3ccccc3)CC2)cc1)c1ccc(Br)o1,38*,-13,14,11,39*,32*
O=C(c1ccccn1)N(Cc1ccco1)C1(C(=O)NC2CCCC2)CCCCC1,37*,0,1,-1,28*,21
CC(C)C(NC(=O)C(NC(=O)C1OC2OC(C)(C)OC2C2OC(C)(C)OC12)C(C)C)C(=O)O (stereo not drawn),-4,-8,10,11,.,.
Cc1c(C(=O)O)sc2[nH]c(=O)n(Cc3ccccc3)c(=O)c12,-13,-6,3,-29,.,.
COc1ccccc1NC(=S)NC(=O)Cc1ccc(Cl)cc1,54*,15,-7,6,31*,37*
CN(CCC#N)C(=O)c1ccc(CNS(=O)(=O)c2ccc(F)cc2)cc1,16*,11,5,-13,.,.
O=C(Cc1ccccc1)Nc1ccc(NC(=O)c2ccco2)cc1Cl,-4,4,-14,-6,.,.
CN1/C(=C\C(=O)COc2ccc3c(c2)OCO3)C(C)(C)c2ccccc21,28*,-76,-13,-2,12,44*
CCOC(=O)CN(Cc1ccccc1)C(=O)OC(C)(C)C,-7,-6,-3,-3,.,.
Cc1nn(C)c(C)c1CNC(=O)Nc1ccc(Cl)cc1,-2,-15,17,0,.,.
COc1ccc(Cc2nnc(SCC(=O)c3ccc4c(c3)NC(=O)CO4)o2)cc1,.,11,.,39,.,.
CCn1ncc([N+](=O)[O-])c1C(=O)Nc1c(C)nn(Cc2ccc(F)cc2)c1C,-14,30,2,1,.,.
CCCCOc1ccc(C(=O)NCC(=O)NC2CCN(Cc3ccccc3)CC2)cc1,-5,4,1,0,.,.
